Screening data: PubChem BioAssay, several laboratories
Mtb hypoxia rep – PubChem AID 1159583; 0.1% of 300,000 active; fluorescence inhibition, % (concentration not given with the values); M. tuberculosis hypoxia-regulated fluorescent reporter, fluorescence; in the data active = fluorescence inhibition mostly above about 23%, no sharp cut-off; inactive = mostly below about 17%
GDH-TPI counter-1 – GDH-TPI coupling enzyme inhibitors, primary screen, artefact control for M. tuberculosis FBA inhibitor project, biochemical, absorbance, full deck; GDH-TPI coupled enzyme counterscreen, NADH absorbance; inhibition, % at 4.8 µM; 1.2% of 360,000 active; in the data active = inhibition above about 30%;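 note: 0% = DMSO wells and 100% = wells lacking the enzyme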
FBA Mtb inh – Mtb FBA enzyme inhibitors, primary screen, biochemical, fluorescence, strain H37Rv; Fructose-bisphosphate aldolase (Mycobacterium tuberculosis (strain ATCC 25618 / H37Rv)), …; purified M. tuberculosis FBA, fluorescence read-out; inhibition, % at 1 µM; 2.3% of 360,000 active; AID 588726, 2011;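 note: 0% = vehicle and 100% = reference inhibitor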
Target sequence (P9WQA3 whole entry, looked up): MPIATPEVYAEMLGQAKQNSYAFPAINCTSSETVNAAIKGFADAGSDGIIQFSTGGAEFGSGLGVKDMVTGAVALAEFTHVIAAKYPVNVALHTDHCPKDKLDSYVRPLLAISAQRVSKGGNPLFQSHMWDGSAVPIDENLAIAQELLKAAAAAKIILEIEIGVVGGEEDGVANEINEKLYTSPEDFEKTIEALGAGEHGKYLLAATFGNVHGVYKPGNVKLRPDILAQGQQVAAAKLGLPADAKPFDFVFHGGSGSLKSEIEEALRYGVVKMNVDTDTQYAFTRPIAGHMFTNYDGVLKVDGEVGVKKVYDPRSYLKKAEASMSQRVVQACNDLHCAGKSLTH
FadD28 FP inh – inhibitors of FadD28 bisubstrate probe binding, primary screen, biochemical, fluorescence polarization, single point; inhibition, % at 12.5 µM; Mycobacterium tuberculosis FadD28 fatty-acid-AMP ligase; 0.22% of 360,000 active; AID 588549, 2011; in the data active = inhibition above about 8.5%, passing the limit was not always enough
UGM FP inh – M. tuberculosis UGM enzyme inhibitors, primary screen, biochemical, fluorescence polarization, single point; 0.06% of 320,000 active; purified UGM, fluorescence polarization probe displacement; UDP-galactopyranose mutase (Mycobacterium tuberculosis (strain ATCC 25618 / H37Rv)), …; inhibition, % at 10 µM; in the data active = inhibition above about 10%, passing the limit was not always enough
Rv3671c inh – Rv3671c serine protease inhibitors, primary screen, biochemical, fluorescence polarization, M. tuberculosis H37Rv; P9WHR9; inhibition, % at 5.96 µM; 0.048% of 320,000 active; in the data active = inhibition above about 38%;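 note: extracellular domain of Rv3671c used as enzyme; 0% = enzyme with DMSO and 100% = no enzyme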
Target sequence (P9WHR9 whole entry, looked up, the tested form may be a part): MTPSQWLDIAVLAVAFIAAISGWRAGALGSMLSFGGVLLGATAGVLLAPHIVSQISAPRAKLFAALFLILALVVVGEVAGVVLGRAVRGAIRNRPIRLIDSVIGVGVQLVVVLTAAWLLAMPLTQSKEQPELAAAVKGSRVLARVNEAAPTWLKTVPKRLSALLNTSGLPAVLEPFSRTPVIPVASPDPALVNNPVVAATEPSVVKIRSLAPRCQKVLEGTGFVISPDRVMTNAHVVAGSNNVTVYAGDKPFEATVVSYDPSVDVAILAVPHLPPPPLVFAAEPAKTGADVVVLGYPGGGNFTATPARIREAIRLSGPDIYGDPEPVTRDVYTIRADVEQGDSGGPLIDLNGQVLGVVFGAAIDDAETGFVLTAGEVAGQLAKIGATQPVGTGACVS
Mtb FBA confirm – M. tuberculosis aldolase blockers, biochemical, fluorescence, strain H37Rv, confirmation | purified M. tuberculosis FBA, fluorescence read-out | shares compounds with FBA Mtb inh | inhibition, % at 1 µM | 78% of 5,600 active;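 note: 0% = vehicle wells and 100% = reference inhibitor wells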
GDH-TPI counter-2 – GDH-TPI coupling enzyme inhibitors, artefact control for M. tuberculosis FBA inhibitor project, biochemical, fluorescence, high throughput. shares compounds with FBA Mtb inh. inhibition, % at 1 µM. 81% of 5,600 active. GDH-TPI coupled enzyme counterscreen; in the data active = inhibition above about 10%
* marks the source's active call; other numbers are inactive results; / = not tested or not shown; + = active, no number. This is a sample that favours compounds with a hit; in the whole collection about 3.5% have one here. Cut-off read from the data, not from the text of the source, unless noted: active = inhibition above about 27%; inactive = the rest.

SMILES | Mtb hypoxia rep | GDH-TPI counter-1 | FBA Mtb inh | FadD28 FP inh | UGM FP inh | Rv3671c inh | Mtb FBA confirm | GDH-TPI counter-2
C=CCNC(=O)C1CCN(c2nc(C)cc(-c3ccccc3)n2)CC1 | 6.4 | 8.9 | 32.5* | -3.8 | -0.6 | 2.6 | 4.6 | 1.1
CCC(C)n1c(-c2ccco2)nc2nc3ccccc3nc21 (centres undefined) | / | / | / | / | -0.9 | -11.4 | / | /
O=C(NN=Cc1ccccn1)c1cc(-c2ccc(Cl)s2)[nH]n1 | 2.2 | / | / | / | / | / | / | /
COc1ccccc1-c1nc(-c2cccc(C)c2)no1 | / | 1.4 | 81.1* | -2.4 | -2.8 | -1.8 | 76.2* | 53.6*
NCCCCCc1cn(C(CCC(=O)O)C(=O)NCCCCCCCCCCC(=O)N2CCNCC2)nn1 (centres undefined) | 18.2 | / | / | / | / | / | / | /
COc1cc(/C=C2/NC(=O)NC2=O)ccc1OCC(=O)Nc1ccc(F)cc1 | -0.2 | 15.2 | -0.9 | -3.6 | -1.7 | -15.3 | / | /
O=C1NC(=Nc2ccccc2Cl)S/C1=C\c1cccc([N+](=O)[O-])c1 | / | 21.9 | -0.5 | -2.0 | -1.8 | 5.9 | / | /
Nc1nccnc1C(=O)OCC(=O)NCCc1ccc(Cl)cc1 | 6.7 | 1.8 | 102.5* | / | 1.8 | 3.3 | -5.0 | -5.2
CC(=O)NN1CCc2cc3ccc(C)cc3nc21 | -4.5 | 14.7 | 39.6* | -2.1 | 0.8 | -0.8 | -0.8 | 0.1
CCN(C(=S)Nc1cccnc1)c1cccc2ccccc12 | 9.2 | 4.8 | 48.8* | -1.0 | 0.2 | -6.5 | 147.6* | 128.0*
c1ccc2[nH]cnc2c1 | 3.7 | 15.9 | 4.7 | 0.2 | 1.6 | 5.0 | / | /
NC1=NN=C(N2N=C(c3ccccc3)CC2(O)C(F)(F)F)n2ncnc2C1 (centres undefined) | 6.3 | 10.9 | 17.2 | 0.3 | -1.1 | -3.8 | / | /
CN(C(=O)CSc1nc(N)c2c3c(sc2n1)CSC(C)(C)C3)c1ccccc1 | 0.2 | 2.6 | 30.8* | -0.8 | 1.3 | -18.8 | 61.4* | 49.3*
O=c1cc(-c2ccccc2)c2ccc(O)cc2o1 | -1.3 | 10.1 | 18.3 | 0.2 | -2.1 | -7.8 | / | /
Cc1ccc(S(=O)(=O)N(C)C)cc1NC(=S)Nc1cccc2ccccc12 | / | -2.7 | 33.8* | -5.4 | -2.7 | -3.3 | + | 194.2*
Nc1ccc(C(=O)N/N=C/c2cn(Cc3ccccc3F)c3ccccc23)cc1 | / | 29.9 | -2.0 | 1.2 | 2.6 | / | / | /
COc1ccccc1C(=O)NCC(=O)NN=Cc1ccc([N+](=O)[O-])cc1 | 1.2 | / | / | / | / | / | / | /
CCOC(=O)c1cn(Cc2ccc(Cl)cc2Cl)c2cc(C)nn2c1=O | 1.2 | 3.7 | 29.1* | -1.3 | -0.5 | 0.8 | 72.2* | 58.8*
COc1ccc2nc(/C=N/NC(=O)CCCCCNC(=O)OC(C)(C)C)ccc2c1 | / | 33.3* | 62.9* | -2.5 | -2.8 | -3.0 | 94.5* | 86.0*
O=C(CCN1C(=O)c2cccc3cccc(c23)C1=O)NCc1cccnc1 | 4.5 | 20.4 | 34.9* | -2.0 | -2.3 | -7.9 | 2.4 | -3.8
N#Cc1ccc(-c2nc3ccc(Cl)cn3c2Cc2cccc(Cl)c2)cc1 | / | / | 16.1 | -5.5 | / | / | / | /
CC(NC(=O)c1nc[nH]c1C(=O)NC(Cc1ccccc1)C(=O)OC(C)(C)C)c1ccccc1 (centres undefined) | 1.4 | / | / | / | / | / | / | /
NS(=O)(=O)c1ccc(NC(=O)COC(=O)COc2ccc3ccccc3c2)cc1 | 2.3 | 5.0 | 42.3* | -3.3 | 1.3 | -5.4 | 55.5* | 37.4*
O=C(NC1CC1)C1=CC(c2ccc(C(F)(F)F)cc2)CC(OCCCCO)O1 (centres undefined) | 15.7 | / | / | / | / | / | / | /
O=C(NCCCn1ccnc1)/C(=C/c1ccc(Cl)cc1)NC(=O)c1ccccc1 | 14.9 | -5.2 | 0.9 | / | -2.7 | -7.3 | / | /
SMILES | Mtb hypoxia rep | GDH-TPI counter-1 | FBA Mtb inh | FadD28 FP inh | UGM FP inh | Rv3671c inh | Mtb FBA confirm | GDH-TPI counter-2
Cc1cc(-c2ccc(Cl)cc2)n2ncnc2n1 | 2.3 | 9.6 | 27.5* | -1.5 | 3.2 | -4.0 | 100.7* | 91.0*
Cc1cc(C(=O)COc2ccccc2C(N)=O)c(C)n1C | 4.5 | -4.3 | 0.4 | -1.9 | 0.5 | 9.2 | / | /
COc1ccc2oc(C(=O)OCC(=O)N3CCN(C(C)=O)CC3)c(C)c2c1 | -8.7 | -0.7 | 43.5* | -2.5 | 0.3 | -2.4 | 59.2* | 42.3*
COC(=O)NN=Cc1cc(Cl)cc(Cl)c1OCc1ccc(F)cc1 | 5.9 | / | / | / | / | / | / | /
N=c1c(C(=O)NCc2ccccc2)cc2c(=O)n3ccccc3nc2n1Cc1ccco1 | -1.3 | 17.2 | 49.9* | -4.6 | -1.1 | -2.5 | 87.8* | 78.5*
COC(CNC(=O)c1ccc2nc3ccccc3c(=O)n2c1)OC | -1.0 | 18.0 | 61.0* | 0.7 | 0.3 | -13.6 | + | +
O=C(C1=CC(c2ccc(C(F)(F)F)cc2)CC(OCc2ccc(CO)cc2)O1)N1CCN(Cc2ccccc2)CC1 (centres undefined) | -3.7 | / | / | / | / | / | / | /
Cc1nc2nc(CCNS(=O)(=O)c3ccc(Cl)cc3)cn2nc1C | / | 4.3 | 72.2* | 0.2 | -1.2 | 1.2 | 61.5* | 63.0*
O=C(N1CCN(c2cccc(Cl)c2)CC1)C1(S(=O)(=O)c2ccc(Cl)cc2)CC1 | -0.7 | -2.7 | 1.0 | -3.6 | -2.6 | -1.0 | / | /
COc1cc(C=Nc2ccccc2C(=O)Nc2ccccc2)cc(OC)c1OC | 1.2 | 6.5 | 50.7* | -1.5 | -3.1 | -0.3 | + | +
Cc1ccc(C(C)C)c(OCc2ccc(C(=O)NN=Cc3ccc(O)c(O)c3)cc2)c1 | 5.6 | / | / | / | / | / | / | /
CC(C(=O)NC(C)(C)C)N1C(=O)c2cccc3cccc(c23)C1=O (centres undefined) | 2.9 | 9.5 | 27.2* | 0.3 | 1.0 | 4.7 | 3.4 | 4.8
Cc1ccc(C=NNC(=O)c2ccc(-n3cccc3)cc2)o1 | -0.5 | / | / | / | / | / | / | /
CCCCc1cc(=O)oc2cc(OCC(=O)NCC3CCC(C(=O)O)CC3)ccc12 (centres undefined) | / | 10.8 | 21.4 | 0.0 | -0.9 | 1.7 | / | /
CCCc1cc(=O)oc2cc(OC3CCCCC3=O)ccc12 (centres undefined) | 4.4 | 13.9 | 44.7* | -1.6 | -0.4 | / | 25.8 | 22.0*
O=C1CCNCCN1C(CO)c1ccccc1 (centres undefined) | 6.5 | / | / | / | / | / | / | /
COc1ccc(COc2ccc3ccc(=O)oc3c2)cc1 | 4.8 | 11.0 | 6.3 | / | -0.7 | 4.0 | / | /
C=CCC(CC(=O)NC(CO)Cc1ccccc1)C(=O)NCCOC(=O)C(CC=C)CC(=O)OC(C)(C)C (centres undefined) | 4.1 | / | / | / | / | / | / | /
Cc1ccc2oc(=O)c3cc(C(=O)NCCCN4CCCC(C)C4)sc3c2c1 (centres undefined) | 2.3 | 27.4 | 4.8 | -1.7 | 2.8 | -2.4 | / | /
O=C(CSCC(=O)Nc1ccccc1)N/N=C/c1c(O)ccc2ccccc12 | / | 11.2 | 4.2 | -3.9 | 0.6 | 9.8 | / | /
